According to patent US20210230599, “STEM-LOOP COMPOSITIONS AND METHODS FOR INHIBITING INTERLEUKIN-8” (VITRISA THERAPEUTICS, INC., published 2021):

These sequences were tested against Interleukin-8 (IL8, CXCL8), C-terminal His-tagged (Homo sapiens, UniProt P10145 SEQ:1-72) (assay: competition; competition TR-FRET; G18A). Settings: tags: C-terminal 6xHis (Sino Biological); ssRNA; 2'-F G, 2'-OMe A/C/U, 5' C6NH2, 3' idT.
Description: To better understand the sequence requirements and to confirm the stem structures of members of the Aptamer 3 family as determined from sequence covariation analysis from both the primary and secondary (degenerate) selections, a series of variants which included mutations and deletions to the predicted stems were synthesized and screened (Table 24). Activity of each of these variants were tested using a time resolved competition TR-FRET assay in which the labeled parent Aptamer 3 was competed with increasing concentrations of unlabeled variants for binding to IL8 (FIG. 14). Briefly, 2-fold dilutions of thermally equilibrated aptamers were made in TR-FRET Buffer (50 mM MOPS, pH 7.4, 125 mM NaCl, 5 mM KCl, 50 μM CHAPS, 0.1 mg/mL BSA, 1 mM CaCl₂, and 1 mM MgCl₂). 5 μL of aptamer or control solution was added to 5 μl mix of 10 nM C-terminal His-tagged-IL8, 60 nM ALEXA FLUOR® 647-labeled Aptamer, and 5 nM anti-His-Eu (Perkin Elmer) in a black wall low volume 384 well plate (Greiner). For control, 5 μl of 1000-fold excess of unlabeled parent aptamer or 5 μl TR-FRET buffer alone was added to the mix of ALEXA FLUOR® 647-labeled aptamer, His-IL8, and anti-His-Eu. The plate was covered with a plate seal and subsequently incubated in the dark for 1 hour at room temperature. The plate was read on a Biotek CYTATION™ 5 plate reader. […]

Row | Sequence | binding signal [fold worse than Aptamer 3]
1 | UGAUGACGGUAGAUUACAGGUAGAGUGACCGCAUCU | ~5
